ELG1 DNA repair – qHTS screen for small molecules that inhibit ELG1-dependent DNA repair in human embryonic kidney (HEK293T) cells expressing luciferase-tagged ELG1; AID 504467, 2011; HEK293T ELG1-luciferase reporter, luminescence, 16 h; DNA damage induced by 5-fluorouridine; Potency, µM (series often up to 46.1 µM), inactives show top-dose activity change, negative = inhibition, hits mostly inhibitors; hit rate 2.3% among 330,000; note: potency is the fitted concentration of half-maximal effect; nearly all actives have a fitted effect of over 55% in size
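Quantitative HTS, concentration-response format. 2,000 cells/well co-treated with 5-fluorouridine and compound, 16 hr in 5% CO2 at 37 °C; ONE-Glo luminescence read after 30 min.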
DT40 TDP1 no CPT – qHTS for Inhibitors of human tyrosyl-DNA phosphodiesterase 1 (TDP1): qHTS in cells in absence of CPT; DT40 Tdp1-/- hTDP1 cells, no CPT, ATP luminescence, 48 h; Potency, µM (titrated, usually from 46.2 µM), without a hit: at the highest dose activity change, negative = growth inhibition, most hits filed as inhibitors; hit rate 15% among 420,000; AID 686978, 2013; note: potency is the fitted concentration of half-maximal effect; nearly all actives have a fitted effect of over 55% in size
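Seeded 400 DT40-hTDP1 cells/well (vehicle DMSO, no 20 nM CPT); pinned compounds; ≥48 hr at 37 °C; CellTiter-Glo luminescence as viability measure.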
IL1B secr inh – qHTS for Inhibitors of Inflammasome Signaling: IL-1-beta AlphaLISA Primary Screen. THP-1 LPS/ATP IL-1B secretion, AlphaLISA, 16 h; active compounds read low. activity change, % at 57.5 µM. hit rate 4.7% among 360,000. AID 743279, 2014; in the data active = activity change below about -50%; inconclusive = mostly about -30% to -49%
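THP-1 cells pretreated 1 hr with compounds (up to 57.5 uM final), then stimulated with LPS (250 ng/mL final) plus ATP (1.25 mM final); secreted IL-1B measured by AlphaLISA after 16 hr, decreased signal indicating inhibition.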
VP16 counter – VP16 counterscreen qHTS for inhibitors of ROR gamma transcriptional activity; Potency, µM (highest dose often 53.6 µM), for inactives: at the top dose activity, negative = inhibition, hits mostly inhibitors; AID 2546, 2010; hit rate 3.5% among 310,000; Drosophila S2 Gal4-VP16 UAS-luciferase, luminescence, 20 h;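 note: Gal4-VP16 expression switched on by copper sulfate through the metallothionein promoter; potency is the fitted concentration of half-maximal effect; nearly all actives have a fitted effect of over 50% in size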
DT40 TDP1 CPT – qHTS for Inhibitors of human tyrosyl-DNA phosphodiesterase 1 (TDP1): qHTS in cells in presence of CPT; hit rate 12% among 420,000; chicken DT40 Tdp1-/-;hTDP1 cells + 20 nM CPT, ATP luminescence, 48 h; Potency, µM (top dose mostly 46.2 µM), for inactives: at the highest dose activity change, negative = growth inhibition, usual class: inhibitors; note: potency is the fitted concentration of half-maximal effect; nearly all actives have a fitted effect of over 55% in size
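Chicken DT40 Tdp1-/- cells stably complemented with human TDP1 were seeded at 400 cells/well in medium containing 20 nM camptothecin, exposed to pin-transferred compounds, and grown at 37 °C for at least 48 hr. Viability was read as ATP luminescence.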
RORgamma inh – qHTS for inhibitors of ROR gamma transcriptional activity. Nuclear receptor ROR-gamma (Mus musculus), P51450. Drosophila S2 Gal4-RORgamma UAS-luciferase reporter, 20 h. Potency, µM (series often up to 53.6 µM), without a hit: at the top dose activity change, negative = inhibition, actives largely listed as inhibitors. hit rate 5.4% among 310,000; note: potency is the fitted concentration of half-maximal effect; nearly all actives have a fitted effect of over 60% in size
Target sequence (P51450 whole entry, looked up, the tested form may be a part): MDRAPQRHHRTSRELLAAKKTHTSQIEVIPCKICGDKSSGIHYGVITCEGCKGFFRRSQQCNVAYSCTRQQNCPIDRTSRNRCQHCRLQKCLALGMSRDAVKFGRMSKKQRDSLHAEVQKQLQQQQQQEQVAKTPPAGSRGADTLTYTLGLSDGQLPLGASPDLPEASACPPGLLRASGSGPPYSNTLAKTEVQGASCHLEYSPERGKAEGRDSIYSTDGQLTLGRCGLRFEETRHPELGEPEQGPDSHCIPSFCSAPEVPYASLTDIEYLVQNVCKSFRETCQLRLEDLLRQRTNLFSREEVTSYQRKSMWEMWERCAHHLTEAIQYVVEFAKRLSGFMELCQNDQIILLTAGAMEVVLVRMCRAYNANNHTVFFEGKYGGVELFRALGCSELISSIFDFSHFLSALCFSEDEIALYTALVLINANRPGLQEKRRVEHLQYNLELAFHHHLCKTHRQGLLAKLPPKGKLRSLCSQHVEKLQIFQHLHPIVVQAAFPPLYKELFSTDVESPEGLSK
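Read-out: Photinus luciferase luminescence; inhibitors lower reporter signal. Insect Schneider cells with Gal4-ROR gamma fusion under metallothionein promoter, UAS reporter; 700 uM final copper sulfate induction, 20 hr, ambient temperature.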
* marks the source's active call; other numbers are inactive results; [ ] = dose if it differs, or a comment. In the library only some 21% were active in any assay of this set; here they are far more common. Unless noted, calls come from the whole dose curve; as a rule, active = well fitted curve in the direction sought with a large enough effect; inconclusive = small, poorly fitted or top-dose-only effect, or another doubt; inactive = no such curve, though single readings can be large; an effect the other way counts as inactive or inconclusive. % is set by controls: 0 for no effect and ±100 for the full control effect.

For COc1ccc(-c2cn[nH]c2-c2ccc(OCc3ccc([N+](=O)[O-])cc3)cc2O)cc1 the results were ELG1 DNA repair inconclusive, DT40 TDP1 no CPT 16.4µM*, IL1B secr inh -55.6*, VP16 counter 2µM*, DT40 TDP1 CPT inconclusive and RORgamma inh 2.82µM*.
For COc1cc(OC)cc(C(=O)N[C@H](C(=O)NCc2ccco2)C(C)C)c1 the results were ELG1 DNA repair 16.5%, DT40 TDP1 no CPT 14.6µM*, IL1B secr inh 10.9, VP16 counter 5.0%, DT40 TDP1 CPT 29.1µM* and RORgamma inh 10.9%.
Screening O=C(N1CCOCC1)N1[C@H](COCc2ccccc2)C=CS1(=O)=O returned DT40 TDP1 no CPT -16.1%, IL1B secr inh -12.8 and DT40 TDP1 CPT 5.4%.
Screening O=C(NCCc1ccccc1)c1ccc(CSc2nc3ccncc3n2Cc2ccc(F)cc2)cc1 returned DT40 TDP1 no CPT 16.4µM* and DT40 TDP1 CPT inconclusive.
`O=C(NCC(=O)N1CCN(S(=O)(=O)/C=C/c2ccccc2)CC1)c1ccccc1F` gave ELG1 DNA repair -4.3%, DT40 TDP1 no CPT 0.9%, IL1B secr inh 16.7, VP16 counter -10.8%, DT40 TDP1 CPT 3.2% and RORgamma inh 3.2%.
`CCN1C(=O)[C@H]2[C@@H](c3ccc(C(F)(F)F)cc3)N[C@]3(CCCN(Cc4ccc(C(F)(F)F)cc4)C3=O)[C@H]2C1=O` gave DT40 TDP1 no CPT 11.6µM*, IL1B secr inh -21.1 and DT40 TDP1 CPT 11.6µM*.
O=C(COC(=O)c1cc(NS(=O)(=O)c2cccs2)ccc1O)Nc1cc(Cl)ccc1Cl was read as ELG1 DNA repair 1.6%, DT40 TDP1 no CPT -10.4%, IL1B secr inh 20.3, VP16 counter 12.6µM*, DT40 TDP1 CPT -19.1% and RORgamma inh inconclusive.
CCN(CC)S(=O)(=O)c1cccc(-c2nnc(-c3ccc(C)cc3)o2)c1 was read as ELG1 DNA repair inconclusive, DT40 TDP1 no CPT -20.6%, IL1B secr inh -5.8, VP16 counter 10.1%, DT40 TDP1 CPT inconclusive and RORgamma inh -10.0%.
`COc1ccc(-c2[nH]ncc2C(=O)NCc2ccccc2C)cc1` gave DT40 TDP1 no CPT -12.0% and DT40 TDP1 CPT -8.4%.
CC1=C(c2ccc(C(C)C)cc2)S(=O)(=O)N=C1N1CCN(C(=O)c2ccco2)CC1 was read as ELG1 DNA repair 0.1%, DT40 TDP1 no CPT -16.2%, IL1B secr inh 10.7, VP16 counter -2.0%, DT40 TDP1 CPT -23.5% and RORgamma inh -1.0%.
`Cc1ccc2c(c1)c1c3n2CCN(CC(N)=O)C3CCC1` (stereo not drawn) gave ELG1 DNA repair 13.8%, DT40 TDP1 no CPT inconclusive, IL1B secr inh -1.7, VP16 counter -4.5%, DT40 TDP1 CPT inconclusive and RORgamma inh 29.3%.
For CC12C=C(/C=C/c3ccc(Br)cc3)C(C)(C1)C(c1ccc(Br)cc1)CC2=O (stereo not drawn) the results were VP16 counter 10.7%[10 µM] and RORgamma inh -0.4%[10 µM].
`Cc1ccc(-c2cn3cccnc3n2)cc1NC(=O)C(C)(C)Oc1ccc(Cl)cc1` gave DT40 TDP1 no CPT 18.4µM* and DT40 TDP1 CPT inconclusive.
`CCn1c(NCc2ccco2)nc2c1c(=O)n(C)c(=O)n2C` gave ELG1 DNA repair -7.3%, DT40 TDP1 no CPT 11.6µM*, IL1B secr inh -4.0, VP16 counter -2.0%, DT40 TDP1 CPT inconclusive and RORgamma inh -30.8%.
`COc1ccc(/C=C/C(=O)N(C(C)C)C(C)C)cc1Br` gave ELG1 DNA repair 0.0%, DT40 TDP1 no CPT 12.6µM*, IL1B secr inh -26.0, VP16 counter -5.9%[0.365 µM], DT40 TDP1 CPT inconclusive and RORgamma inh 5.4%.
`Cc1ccc(-c2cn3cccnc3n2)cc1NC(=O)c1ccc(Br)o1` gave ELG1 DNA repair -6.7%, DT40 TDP1 no CPT -20.9%, IL1B secr inh inconclusive, VP16 counter -7.0%, DT40 TDP1 CPT -19.1% and RORgamma inh -23.5%.
COC(=O)C1CC1C(NC(=O)[C@@H]1CCCN1)c1ccccc1 (stereo partly drawn) was read as VP16 counter 0.1% and RORgamma inh -15.1%.
`Cc1c(NC(=O)c2ccc(-c3ccc(F)cc3)o2)cccc1-c1nc2ncccc2o1` gave DT40 TDP1 no CPT 9.2µM* and DT40 TDP1 CPT 4.61µM*.
For Cc1cccc(NCc2nc3ccccc3n2Cc2ccccc2)c1 the results were ELG1 DNA repair inconclusive, DT40 TDP1 no CPT inconclusive, IL1B secr inh -26.0, VP16 counter inconclusive, DT40 TDP1 CPT 14.6µM* and RORgamma inh 1µM*.
Screening COC(=O)[C@@H]1C[C@H]1[C@@H](NC(C)=O)c1ccccc1 returned VP16 counter -5.7% and RORgamma inh 16.6%.
Screening Nc1nc(Cl)cc(NCCc2ccc(O)cc2)n1 returned ELG1 DNA repair -3.4%, DT40 TDP1 no CPT inconclusive, IL1B secr inh -10.0, VP16 counter -24.2%, DT40 TDP1 CPT -20.1% and RORgamma inh inconclusive.
For CC(=O)c1ccc(NC(=O)Cn2c(=O)cc(C)c3c(C)nn(-c4cccc(F)c4)c32)cc1 the results were DT40 TDP1 no CPT 2.7% and DT40 TDP1 CPT -4.8%.
Screening CN(C)c1cccc(CNC(=O)c2csc([C@@H]3O[C@H](CO)[C@@H](O)[C@H]3O)n2)c1 returned DT40 TDP1 no CPT 11.6µM*, IL1B secr inh 12.5 and DT40 TDP1 CPT 13µM*.
`COc1cc(OC)cc(C(=O)N[C@H](C(=O)Nc2cc(C)cc(C)c2)C(C)C)c1` gave ELG1 DNA repair -12.3%, DT40 TDP1 no CPT -19.0%, IL1B secr inh 37.3, VP16 counter -9.5%, DT40 TDP1 CPT -16.7% and RORgamma inh 0.0%.

Assay outcomes from PubChem.
